The test system of experiment [1] is Wnt5a (protein binding on small-molecule microarray). In words: Wnt5a binders on small-molecule microarray, primary screen, biophysical, 635/667 nm fluorescence (AID 1142).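 Further: fluorescence read at 667 nm with signal to noise per printed feature.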 The conditions noted are these: 635 nm fluorescence, higher = more signal.
Experiment [2] in a line: cell viability in Huh7 cells, primary screen, cytotoxicity control for HCV replication inhibitor project, CellTiter-Glo luminescence, basal, 48 h (AID 1143).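 Further: Huh7 hepatoma cells carrying a hepatitis C replication reporter with no stimulus; test concentration not given here.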 The conditions noted are these: Huh7 HCV replicon, higher = more signal, called active from +8 up or from −8 down.
Experiment [3] in a line: P. aeruginosa biofilm formation inhibitors, primary screen, PAO1 strain, BacTiter-Glo luminescence, LB-PBS (AID 1144). The conditions noted are these: 12 h, higher = more signal.
The nature of experiment [4]: CREB reporter modulators without forskolin, primary screen, cell-based, PC12, CRE-LacZ reporter, unstimulated (AID 1145). The conditions noted are these: no forskolin, luminescence, 4.5 h, higher = more signal, called active from +8 up or from −8 down.
Experiment [5] in a line: CREB reporter modulators under forskolin, primary screen, cell-based, PC12, CRE-LacZ reporter, forskolin-stimulated (AID 1146).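 Further: PC12 cells with 6xCRE LacZ reporter stimulated by forskolin 10 µM; beta-galactosidase reporter signal reflecting CREB driven transcription.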 The conditions noted are these: luminescence, 4.5 h, higher = more signal, called active from +8 up or from −8 down.
Experiment [6] deals with Streptavidin (Streptomyces avidinii) (UniProt P22629). The experiment in a line: streptavidin binders on small-molecule microarray, primary screen, artefact control for SMM compound annotation, biophysical, 635/667 nm fluorescence (AID 1147).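 Further: signal reflects streptavidin binding to arrayed compounds as a control protein.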 The conditions noted are these: streptavidin binding, higher = more signal.
Sequence of Streptavidin (Streptomyces avidinii) (P22629 whole entry, looked up): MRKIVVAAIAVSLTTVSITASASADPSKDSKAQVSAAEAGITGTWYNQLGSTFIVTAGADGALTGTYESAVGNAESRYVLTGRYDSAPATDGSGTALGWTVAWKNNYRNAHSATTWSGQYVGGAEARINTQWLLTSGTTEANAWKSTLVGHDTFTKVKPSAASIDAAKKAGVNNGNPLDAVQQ
Experiment [7] can be described thus: small-molecule binders of probe aInhba, primary screen, biochemical, small-molecule microarray, 635/667 nm fluorescence (AID 1148).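 Further: score merges 667nm spot fluorescence with signal-to-noise for antibody binding to printed compounds.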 The conditions noted are these: higher = more signal.
The target of experiment [8] is Torsin-1A (Homo sapiens) (UniProt O14656). In words: torsin A binders from cell lysate, primary screen, small-molecule microarray, wild-type, 635/667 nm (AID 1149). The conditions noted are these: COS7 hTOR1A-WT lysate, 635 nm fluorescence, higher = more signal.
Sequence of Torsin-1A (Homo sapiens) (O14656 whole entry, looked up): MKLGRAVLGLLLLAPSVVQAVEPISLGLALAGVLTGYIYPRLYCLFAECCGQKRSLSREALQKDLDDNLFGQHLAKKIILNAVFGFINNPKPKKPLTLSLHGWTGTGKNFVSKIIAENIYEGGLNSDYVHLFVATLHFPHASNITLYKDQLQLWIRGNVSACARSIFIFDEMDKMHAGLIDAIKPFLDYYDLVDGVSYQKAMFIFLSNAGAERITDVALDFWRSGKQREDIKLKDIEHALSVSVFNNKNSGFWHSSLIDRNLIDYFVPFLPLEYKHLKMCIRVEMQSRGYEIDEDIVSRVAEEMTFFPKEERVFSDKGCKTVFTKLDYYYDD
For experiment [9] the target is unchanged. The experiment in a line: small-molecule binders of mutant TOR1A in lysate, primary screen, cell lysate, small-molecule microarray, COS7 lysate, 635/667 nm fluorescence (AID 1150).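 Further: score pools 667 nm emission and signal to noise measuring lysate protein binding.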 The conditions noted are these: COS7 hTOR1A mutant lysate, 635 nm fluorescence, higher = more signal.
Experiment [10] deals with Sonic hedgehog protein (Shh). The experiment in a line: small-molecule binders of Shh protein, primary screen, biochemical, small-molecule microarray, 635/667 nm fluorescence (AID 1151).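 Further: Shh protein binding to compounds spotted on small-molecule microarray slides; score combines spot fluorescence intensity with signal-to-noise across triplicate slides.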 The conditions noted are these: small-molecule microarray binding, 635 nm fluorescence; higher = more signal.
Experiment [11] is described as follows: E. coli DRC41 culture turbidity changes, primary screen, E. coli filamentation inducer project, strain DRC41, OD650, 48 h (AID 1152).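 Further: E. coli MC1000 strain DRC41 lacking acrAB efflux pump and sulA.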 The conditions noted are these: E. coli DRC41 (acrAB sulA), higher = more signal, called active from +8 up or from −8 down.
The nature of experiment [12]: small-molecule binders of probe aLefty1, primary screen, biochemical, small-molecule microarray, 635/667 nm fluorescence (AID 1153).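 Further: score merges spot fluorescence with signal-to-noise ratio from the scanned slide images.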 The conditions noted are these: higher = more signal.
A short description of experiment [13]: PSAC antagonists in infected red cells, primary screen, cell-based, P. falciparum Indochina, OD700, 1 h (AID 1154). The conditions noted are these: P. falciparum Indochina infected RBC osmotic lysis, higher = more signal, called active from +8 up or from −8 down.
The nature of experiment [14]: PSAC antagonists in infected red cells, primary screen, cell-based, P. falciparum Indochina, OD700, 2 h (AID 1155).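 Further: lysis reports solute entry through the parasite surface anion channel PSAC; channel blockers reduce lysis of infected cells.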 The conditions noted are these: P. falciparum Indochina infected erythrocytes, osmotic lysis OD700; higher = more signal, called active from +8 up or from −8 down.
The nature of experiment [15]: osmotic lysis modulators in infected erythrocytes, primary screen, PSAC antagonist project, cell-based, P. falciparum Indochina, OD700, 3 h (AID 1156). The conditions noted are these: higher = more signal, called active from +8 up or from −8 down.
Experiment [16] is described as follows: PSAC antagonists in infected red cells, primary screen, cell-based, P. falciparum Indochina, OD700, 18 h (AID 1157). The conditions noted are these: P. falciparum Indochina infected erythrocytes, osmotic lysis OD700, 18 h; higher = more signal, called active from +8 up or from −8 down.
Experiment [17] can be described thus: modulators of S6 phosphorylation in cells, primary screen, cell-based, A549, cytoblot, luminescence, serum-stimulated (AID 1158).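 Further: serum-stimulated A549 lung adenocarcinoma cells; signal is phosphorylated S6 detected by cytoblot immunostaining with HRP secondary.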 The conditions noted are these: A549 phospho-S6 cytoblot, 5 h, higher = more signal.
For experiment [18], the target named is NADPH oxidase 2 (Homo sapiens) (UniProt P04839). In words: NOX2-dependent H2O2 signal modulators, primary screen, NOX inhibitor project, cell-based, HEK293-NOX2, PMA-stimulated, Amplex Red fluorescence (AID 1159). Further: test concentration not given here. The conditions noted are these: 45 min, higher = more signal, called active from +8 up or from −8 down.
Sequence of NADPH oxidase 2 (Homo sapiens) (P04839 whole entry, looked up): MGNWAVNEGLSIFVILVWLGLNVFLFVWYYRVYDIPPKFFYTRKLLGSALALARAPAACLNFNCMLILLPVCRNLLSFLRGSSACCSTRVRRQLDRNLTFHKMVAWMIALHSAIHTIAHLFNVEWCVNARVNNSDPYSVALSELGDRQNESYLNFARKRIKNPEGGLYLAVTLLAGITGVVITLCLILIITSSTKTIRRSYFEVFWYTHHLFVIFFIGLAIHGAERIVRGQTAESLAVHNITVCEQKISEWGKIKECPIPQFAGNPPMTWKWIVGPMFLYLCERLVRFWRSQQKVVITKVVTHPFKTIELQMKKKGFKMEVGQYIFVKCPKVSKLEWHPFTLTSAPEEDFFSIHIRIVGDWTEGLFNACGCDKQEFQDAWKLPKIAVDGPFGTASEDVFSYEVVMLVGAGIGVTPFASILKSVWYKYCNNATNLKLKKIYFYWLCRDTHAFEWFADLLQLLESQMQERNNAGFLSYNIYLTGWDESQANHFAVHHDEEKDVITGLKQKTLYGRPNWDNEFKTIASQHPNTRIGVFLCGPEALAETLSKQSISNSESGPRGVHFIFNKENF
In experiment [19] the target is NADPH oxidase 4 (Homo sapiens) (UniProt Q9NPH5). In words: NOX4-dependent H2O2 signal modulators, primary screen, NOX inhibitor project, cell-based, HEK293-NOX4, tetracycline-induced, Amplex Red fluorescence (AID 1160). The conditions noted are these: 45 min, higher = more signal, called active from +8 up or from −8 down.
Sequence of NADPH oxidase 4 (Homo sapiens) (Q9NPH5 whole entry, looked up): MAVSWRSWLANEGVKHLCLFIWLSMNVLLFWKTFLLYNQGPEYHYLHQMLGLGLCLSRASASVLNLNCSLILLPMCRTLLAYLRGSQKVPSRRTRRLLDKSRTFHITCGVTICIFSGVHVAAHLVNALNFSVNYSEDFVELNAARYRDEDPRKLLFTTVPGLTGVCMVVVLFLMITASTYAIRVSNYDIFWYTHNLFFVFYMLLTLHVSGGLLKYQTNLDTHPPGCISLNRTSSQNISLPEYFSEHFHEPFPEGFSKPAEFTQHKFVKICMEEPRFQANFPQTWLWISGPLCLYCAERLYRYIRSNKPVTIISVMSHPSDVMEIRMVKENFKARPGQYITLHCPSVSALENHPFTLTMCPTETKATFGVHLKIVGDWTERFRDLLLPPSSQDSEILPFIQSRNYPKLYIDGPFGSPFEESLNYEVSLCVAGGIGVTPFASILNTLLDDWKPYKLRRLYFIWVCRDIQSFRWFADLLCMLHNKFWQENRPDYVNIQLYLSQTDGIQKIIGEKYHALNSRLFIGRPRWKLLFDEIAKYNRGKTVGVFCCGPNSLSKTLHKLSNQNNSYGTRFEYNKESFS
Experiment [20] deals with NADPH oxidase 5 (Homo sapiens) (UniProt Q96PH1). In words: NOX5-dependent H2O2 signal modulators, primary screen, NOX inhibitor project, cell-based, HEK293-NOX5, Amplex Red fluorescence (AID 1161). The conditions noted are these: HEK293-NOX5, ionomycin, 45 min, higher = more signal.
Sequence of NADPH oxidase 5 (Homo sapiens) (Q96PH1 whole entry, looked up): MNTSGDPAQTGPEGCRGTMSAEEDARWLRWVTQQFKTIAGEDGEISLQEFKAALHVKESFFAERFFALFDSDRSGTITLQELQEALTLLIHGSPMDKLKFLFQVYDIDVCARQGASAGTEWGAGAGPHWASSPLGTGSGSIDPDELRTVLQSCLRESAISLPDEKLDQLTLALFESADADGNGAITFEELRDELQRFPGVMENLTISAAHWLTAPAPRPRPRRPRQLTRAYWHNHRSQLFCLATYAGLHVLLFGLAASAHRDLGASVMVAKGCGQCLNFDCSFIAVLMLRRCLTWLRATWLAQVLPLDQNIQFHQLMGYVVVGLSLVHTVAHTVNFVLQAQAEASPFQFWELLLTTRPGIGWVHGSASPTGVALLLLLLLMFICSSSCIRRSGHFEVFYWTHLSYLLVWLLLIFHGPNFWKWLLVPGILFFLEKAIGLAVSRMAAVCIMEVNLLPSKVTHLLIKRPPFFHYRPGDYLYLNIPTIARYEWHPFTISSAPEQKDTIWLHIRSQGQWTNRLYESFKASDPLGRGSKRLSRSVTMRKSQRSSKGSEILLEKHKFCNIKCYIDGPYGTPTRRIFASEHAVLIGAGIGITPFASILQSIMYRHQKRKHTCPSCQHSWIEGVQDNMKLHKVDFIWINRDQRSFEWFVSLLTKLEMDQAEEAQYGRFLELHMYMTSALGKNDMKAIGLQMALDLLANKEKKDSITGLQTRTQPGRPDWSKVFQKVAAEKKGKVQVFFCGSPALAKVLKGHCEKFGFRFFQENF

Activity calls are given as the source filed them. Unless noted, how the calls were made is not given here.

Consider eight compounds from PubChem BioAssay.

On to `C=C(/C(=C/C[C@H](OC(=O)c1ccncc1)c1ccc(OCCO)cc1)c1cnc2ccccc2c1)C(C)C`, for which the composite z-score in [1] was 1.32; in [6] it was 1.3; in experiment [7] it was 0.0471; with Torsin-1A (Homo sapiens) [8], 1.12; with Torsin-1A (Homo sapiens) [9], 0.551; in experiment [10] it was 2.16. The composite z-score in experiment [12] stood at 0.188. Besides, the z-score in experiment [2] was -2.02 (inactive); in experiment [3], -0.295 (inactive); in experiment [4], 6.42 (inactive); in experiment [5], -0.429 (inactive); in experiment [11] it was -0.592 (inactive); in experiment [13] it was 18.5 (active). Moreover, the z-score in [14] is 3.04 (inactive); in experiment [15], 1.11 (inactive); in experiment [16], 0.724 (inactive); in [17] it was -0.288; in [18] it was -0.513 (inactive); in experiment [19], -0.346 (inactive). Besides, in experiment [20], the z-score is -0.699.
Consider `NCCCCCNC(=O)[C@@H]1C[C@@H]2C(=O)N3CCC[C@H]3C(=O)N2[C@@H]1c1cccc(OCCO)c1`, for which the composite z-score was 0.369 in experiment [1]; 0.899 in [6]; 1.15 in experiment [7]; -0.0659 with Torsin-1A (Homo sapiens) [8]; 1.36 with Torsin-1A (Homo sapiens) [9]; 0.696 in experiment [10]. This compound gave a composite z-score in [12] of 1.55. Moreover, the z-score was 0.902 (inactive) in experiment [2]; -0.0862 (inactive) in experiment [3]; -0.264 (inactive) in experiment [4]; 0.325 (inactive) in experiment [5]; -0.221 (inactive) in experiment [11]; 3.25 (inactive) in experiment [13]. Moreover, the z-score in experiment [14] was 0.506 (inactive); in [15], 0.744 (inactive); in [16] it was 0.0814 (inactive); in experiment [17] it was 0.0413; in experiment [18], 2.41 (inactive); in experiment [19] it was 1.19 (inactive). Besides, the z-score in [20] worked out at 0.961.
`C=CC[C@@H]1C=C[C@H](ON=C2c3cc(OC)ccc3O[C@H](c3cccc(OC)c3)[C@H]2O)[C@@H](CO)O1`: the composite z-score in experiment [1] was -0.0596; in experiment [6] it was 0.0285; in experiment [7] it was -0.182; with Torsin-1A (Homo sapiens) [8], -0.0807; in the experiment with Torsin-1A (Homo sapiens) [9], -0.129; in experiment [10], 0.723. In experiment [12], this compound displayed a composite z-score of -0.0011. The z-score was -0.375 (inactive) in [2]; 0.0436 (inactive) in [3]; 5.59 (inactive) in experiment [4]; 0.442 (inactive) in [5]; 0.97 (inactive) in experiment [11]; 2.12 (inactive) in experiment [13]. The z-score was 0.637 (inactive) in experiment [14]; 0.562 (inactive) in [15]; 0.49 (inactive) in experiment [16]; -0.171 in experiment [17]; -0.334 (inactive) in experiment [18]; 0.593 (inactive) in experiment [19]. In experiment [20], this compound had a z-score of 0.021.
For the compound `COC(=O)[C@@H]1CC[C@H](C)[C@@H](c2ccc(C)cc2)N1C(=O)c1ccc(C=NOC[C@@H](O)COCc2ccco2)cc1`, the composite z-score in [1] was -0.523; in [6] it was -1.24; in [7], -0.341; with Torsin-1A (Homo sapiens) [8] it was -1.72; in the experiment with Torsin-1A (Homo sapiens) [9], -2.05; in experiment [10], -0.334. In experiment [12], the composite z-score is -0.255. In addition, the z-score in experiment [2] is -1.83 (inactive); in [3], 1.18 (inactive); in [4], 5.89 (inactive); in [5], -0.309 (inactive); in experiment [11], 1.06 (inactive); in experiment [13], 5.79 (inactive). For the same compound, the z-score in experiment [14] was 0.944 (inactive); in experiment [15] it was -0.0224 (inactive); in experiment [16] it was 1.05 (inactive); in [17] it was -1.05; in experiment [18], -0.0479 (inactive); in experiment [19] it was -0.0106 (inactive). In addition, in experiment [20], the z-score stood at 0.254.
Turning to `COc1ccc(-c2nc3c(c4c2C[C@H](C)OC4)CN(CCC(C)C)CC3)cc1`, the composite z-score was -0.0798 in experiment [1]; 0.141 in [6]; -0.0791 in experiment [7]; -0.253 with Torsin-1A (Homo sapiens) [8]; 0.0824 with Torsin-1A (Homo sapiens) [9]; 1.32 in experiment [10]. In [12], this compound showed a composite z-score of 0.0687. Besides, the z-score was -0.333 (inactive) in experiment [2]; -1.22 (inactive) in [3]; 7.06 (inactive) in experiment [4]; -1.11 (inactive) in experiment [5]; 0.498 (inactive) in experiment [11]; 1.78 (inactive) in experiment [13]. Besides, the z-score in [14] was 0.673 (inactive); in experiment [15] it was 0.511 (inactive); in experiment [16], 0.123 (inactive); in [17] it was -0.0895; in experiment [18], -0.112 (inactive); in experiment [19], 0.239 (inactive). The z-score in [20] is 0.684.
Regarding `CCCC[C@@H]1C[C@H]1[C@@H](NS(=O)(=O)c1cccc2cccnc12)c1ccc(-c2ccccc2)cc1`, the composite z-score in [1] is -0.0366; in experiment [6], 0.731; in [7], 0.134; with Torsin-1A (Homo sapiens) [8] it was -0.199; with Torsin-1A (Homo sapiens) [9], -0.199; in experiment [10], -1.66. Further, in experiment [12], the composite z-score was 0.0217. Further, the z-score in experiment [2] is -0.325 (inactive); in [3], -1.02 (inactive); in experiment [4], 0.204 (inactive); in [5] it was 1.62 (inactive); in [11] it was -1.29 (inactive); in experiment [13] it was 1.58 (inactive). In addition, the z-score in experiment [14] was 0.985 (inactive); in [15] it was 0.336 (inactive); in [16] it was 0.764 (inactive); in [17], -0.464; in [18] it was 0.0564 (inactive); in experiment [19] it was -1.29 (inactive). The compound also displayed a z-score in experiment [20] of 1.21.
As to `CO[C@H]1COC(=O)[C@H](C)NC(=O)[C@@H](C)COC(=O)CC=C[C@@H]1C`, the composite z-score is -0.185 in experiment [1]; -0.356 in experiment [6]; -0.016 in experiment [7]; 1.24 with Torsin-1A (Homo sapiens) [8]; 0.296 with Torsin-1A (Homo sapiens) [9]; 1.47 in [10]. The same compound displayed a composite z-score in [12] of -0.251. Also, the z-score in [2] is -0.068 (inactive); in [3] it was -0.865 (inactive); in experiment [4], 0.341 (inactive); in experiment [5], -0.178 (inactive); in [11] it was 0.66 (inactive); in experiment [13] it was 0.945 (inactive). Also, the z-score is 0.54 (inactive) in experiment [14]; 0.795 (inactive) in experiment [15]; 0.465 (inactive) in experiment [16]; 0.0768 in [17]; -0.835 (inactive) in experiment [18]; 0.412 (inactive) in [19]. This compound yielded a z-score in [20] of 0.193.
Consider `C[C@@H]1CC[C@H]2C(=O)O[C@H](COc3ccc(C(C)(C)C)cc3)CN2[C@H]1c1ccc(Br)cc1`, for which the composite z-score in experiment [1] is -0.131; in experiment [6] it was 0.102; in [7], -0.17; with Torsin-1A (Homo sapiens) [8], -0.175; in the experiment with Torsin-1A (Homo sapiens) [9], -0.142; in experiment [10], 0.348. Also, in experiment [12], the composite z-score is -0.279. The z-score in [2] is -0.443 (inactive); in experiment [3] it was -0.301 (inactive); in [4], 0.262 (inactive); in experiment [5], 0.203 (inactive); in experiment [11] it was -0.425 (inactive); in experiment [13], 0.813 (inactive). Also, the z-score in [14] was 0.538 (inactive); in experiment [15], -0.082 (inactive); in experiment [16], 0.343 (inactive); in experiment [17], -0.53; in [18], 0.0709 (inactive); in experiment [19], -1.99 (inactive). In experiment [20], the z-score amounted to 0.568.
